Laboratory results: PubChem BioAssay AID1159580 (chemical genetic matrix, 2015)
The campaign covered roughly 5,500 compounds. About 2,000 (36%) were called active. Another 18% or so got no clear call; they are omitted. Cut-off read from the data, not from the text of the source: active = normalized growth mostly below about 0.91 (no sharp cut-off); inconclusive = no clear call, values can overlap the other calls; inactive = mostly above about 0.92. The list shows a part of the results. Where a SMILES comes first, the peptide text is derived from it. Bridges are numbered along the chain shown (N, C = ends). [ ]: non-standard residue; d: D form. The star is where a group is joined. Heptanoyl(6-Me) = CC(C)CCCCC(=O)*; Dab = NCC[CH](N)C(=O)O

Experiment: chemical genetic growth profiling, strain panel (AID 1159580);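 note: tested at 20 µM; growth read once vehicle control cultures reached saturation at 30 °C; 1 = growth at the plate median or of vehicle wells; lower values mean less growth of the strain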
Settings: S. cerevisiae deletion strains, growth OD

Measured: normalized growth

CCC(C)C1NC(=O)C(CCN)NC(=O)C(NC(=O)C(CCN)NC(=O)C(NC(=O)C(CCN)NC(=O)CCCCC(C)C)C(C)O)CCNC(=O)C(C(C)O)NC(=O)C(CCN)NC(=O)C(CCN)NC(=O)C(C(C)CC)NC1=O (configuration not stated) ({Heptanoyl(6-Me)}-[Dab]T[Dab][Dab][Dab]II[Dab][Dab]T; lactam 4-C; configuration not given here)
inactive: locus YHR030C, strain SLT2, hits give low values 0.976 | locus YJL095W, strain BCK1, hits give low values 0.985 | locus YJR066W, strain TOR1, hits give low values 0.95 | locus YLR113W, strain HOG1, hits give low values 0.967 | locus YNL183C, strain NPR1, hits give low values 0.944 | locus YOR231W, strain MKK1, hits give low values 0.971 | locus YPL256C, strain CLN2, hits give low values 0.973
